Measured values from PubChem BioAssay (NCI).
Where “and” joins values, the source holds several entries; their conditions need not be identical. Equal values may be shown once. This is part of a sample that, as a whole, favours compounds with a hit. Of some 83,000 tested, about 20% had one in any assay.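 Negative percent growth values reflect cell death: -40 means 40% of the cells present at the start died, and -100 means all died.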 Calls of active or inactive are those of the source. Rule for the calls: active = growth percent below 10; inactive = the rest.

tested on: MDA-MB-468 breast; assay: NCI-60 one-dose screen, 48 h (100 = growth as untreated, 0 = no growth, -100 = all killed); conditions: 10 µM unless noted

SMILES | growth
CN(C)P1(N(C)C)=NP(N(C)C)(N(C)C)=NP(N(C)C)(N(C)C)=N1 | 106% (inactive)
COc1ccc(Nc2ccc([N+](=O)[O-])cc2[N+](=O)[O-])cc1CN(CCCl)CCCl | 10.1% (inactive)
O=C(CCl)NCNC(=O)CCl | 96.8% (inactive)
O=C1NC(=S)NC(=O)C1=Cc1ccccc1 | 117% (inactive)
Nc1c(F)cc(-c2nc3cc(F)ccc3[se]2)cc1F | -39.8% (active)
COC(=O)N[C@H]1CCc2c(Br)c(OC)c(OC)c(OC)c2-c2ccc(SC)c(=O)cc21 | -23.7% (active)
COc1cccc2c1cc([N+](=O)[O-])c1c(C(=O)O)cc3c(c12)OCO3 | -46.6% (active) and 100% (inactive)
CC1(C)[C@H](O)[C@H](F)C[C@@]2(C)Oc3ccc(C(=O)Nc4ccc5c(c4)NC(=O)C54CCN(CCCCC#N)CC4)cc3C[C@H]12 | 7.2% (active)
CCC[CH2][Sn]([CH2]CCC)([CH2]CCC)[O]c1ccc(Cl)cc1Cl | -98.7% (active)
O=C(NC1=NCC[Se]1)c1ccccc1O | 93.1% (inactive)
COc1ccc(/C=C(\C)[N+](=O)[O-])cc1OC | -77.3% (active)
COC(=O)[C@@H](C)C[C@H](Cc1ccc2ccccc2c1)NC(=O)c1csc([C@@H](C[C@H](C(C)C)N(C)C(=O)[C@@H](NC(=O)[C@H]2CCCCN2C)C(C)C)OC(C)=O)n1 | 67% (inactive)
n1nc(-c2nonc2-c2nn[nH]n2)n[nH]1 | 101% (inactive)
Oc1ccc(Br)cc1CN1CCN(Cc2ccc(Cl)cc2)CC1 | 95.9% (inactive)
C=CC[n+]1ccc(-c2cc[n+](CC=C)cc2)cc1 | 66.6% (inactive)
CC[n+]1c(-c2ccccc2)c2cc(N)ccc2c2ccc(N)cc21 | -62.8% (active)
COc1ccc(/C=C\c2cc(OC)c(OC)c(OC)c2)c(NS(=O)(=O)c2ccc(F)cc2)c1O | 15.9% (inactive)
O=C(CC1(O)C(=O)N(Cc2ccccc2)c2ccccc21)c1ccc(C(=O)NCC2CCC3(CC2)OOC2(CCCCC2)OO3)cc1 (stereo not given) | -56.6% (active)
CCCC(C)(C)c1ccc2c(c1)OC(C)(C)[C@@H]1CC=C(C)C[C@@H]21 | 97.6% (inactive)
O=[N+]([O-])/C=C/c1ccc(Cl)cc1[N+](=O)[O-] | -55.9% (active)

SMILES | growth
C[C@]12CCC3[C@@H](C[C@@H]4SC(Nc5ccccc5)=N[C@@]45CC(=O)CC[C@]35C)[C@@H]1CCC2=O (stereo not given in full) | -26.8% (active)
CC(C)[C@@H]1NC(=O)[C@]2(C)CSC(=N2)c2csc(n2)CNC(=O)C[C@@H](/C=C/CCS)OC1=O | 30% (inactive)
O=C(O)C(Br)CBr (stereo not given) | 94.8% (inactive)
COc1ccc(Nc2ccnc3cc(Cl)ccc23)cc1CN(CCCl)CCCl | -58.6% (active)
COC(=O)[C@H](Cc1ccccc1)NNC(=O)c1csc([C@@H](C[C@H](C(C)C)N(C)C(=O)[C@@H](NC(=O)[C@H]2CCCCN2C)C2CC2)OC(C)=O)n1 | -11.2% (active)
CCC(CO)NC1CCCCC1 (stereo not given) | 73.6% (inactive)
Cc1nnc([S-])s1.[Au+].c1ccc([PH+](c2ccccc2)c2ccccc2)cc1 | -68.6% (active)
CNC(C)Cc1ccccc1 (stereo not given) (tested in a mixture with another compound) | 91.3% (inactive)
N#CCC(=O)c1ccccc1 | 6.35% (active)
c1ccc([As]=[As]c2ccccc2)cc1 (stereo not given) | -55.7% (active)
C1CNC2CCCC2C1 (stereo not given) | 97.4% (inactive)
O=C(O)CCCc1ccc(N(CCCl)CCCl)cc1 | 77.7% (inactive)
CC(=O)Oc1ccc(Cl)cc1 | 93.6% (inactive)
COc1ccc(N(CC(=O)NCCC[Te]c2ccccc2)C(=O)CNC(=O)OC(C)(C)C)cc1 | 92.6% (inactive)
COc1cc([C@@H]2c3cc4c(cc3[C@H](OC(C)=O)[C@H]3COC(=O)[C@H]23)OCO4)cc(OC)c1OC | 44.6% (inactive)
CC(C)=CCC[C@H](C(=O)O)[C@@H]1CC[C@]2(C)C3=C(CC[C@@]12C)[C@@]1(C)CC[C@H](O)C(C)(C)[C@@H]1CC3 | 107% (inactive)
O=NN1CCCCC1 | 106% (inactive)
Nc1nnnc2nc[nH]c12 | -11.9% (active)
COP(=S)(OC)Oc1ccc(SC)c(C)c1 | 108% (inactive)
C#CC1(O)CCC(C(C)(C)C)CC1 (stereo not given) | 122% (inactive)
